# Data: PubChem BioAssay AID853 (Columbia University Molecular Screening Center, 2007)
# About 200 (0.43%) of roughly 47,000 compounds were called active. Not shown: some 1% with an inconclusive outcome.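 How the source made its calls: active means inhibition of aggregate fluorescence above about 70%, also judged a hit by eye on the cell image (limit read from the data, passing the limit was not always enough); inconclusive means no rule stated for this call; inactive means not judged a hit on image review.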 Many of the other results were omitted from the sample, so actives are more common in it than they were.
# Experiment: removal of polyQ htt aggregates in HeLa – imaging, HeLa Exon1htt(103Q)mCFP, confocal imaging, primary screen (AID 853);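 further: cells exposed to compound for three days before fixation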
# Conditions: aggregate imaging, at 1.5 µM; fraction fluorescence in grains: measured here: aggregate grain fluorescence fraction, stronger effect = lower value; inhibition: stronger effect = higher value, zero = plate's median compound well
SMILES,fraction fluorescence in grains,inhibition
CCS(=O)(=O)N1CCN(C(=O)c2cccs2)CC1,32.5,27.2% (inactive)
COc1ccc(NC(=O)CCN2CCCC2)c(OC)c1,11.3,35.7% (inactive)
Cc1ccc(-c2cnc(NC(=O)CCC(=O)N(C)Cc3ccccc3)n2C)cc1,44.1,-11.1% (inactive)
Cc1ccc(-c2nn(-c3ccccc3)cc2/C=N/NC(=O)c2ccc3c(c2)OCO3)cc1,34,-12.7% (inactive)
CCC(c1nnnn1Cc1ccco1)N(CCc1ccccc1)Cc1cc2ccc(OC)cc2[nH]c1=O (stereo unspecified),19.4,46.6% (inactive)
Cc1ccnc(SCCn2c(N(C)Cc3ccccc3)nc3c2c(=O)n(C)c(=O)n3C)n1,35.6,-10.6% (inactive)
CC12c3ccccc3C(c3ccccc31)C1C(=O)N(Cc3cccnc3)C(=O)C12 (stereo unspecified),12,60.9% (inactive)
CCC(=O)c1ccc(OCC(O)CN2CCN(c3cccc(C(F)(F)F)c3)CC2)cc1 (stereo unspecified),27.8,-52.7% (inactive)
CCCCCCNC(=O)CSc1nccn1Cc1ccccc1,18.3,7.5% (inactive)
Cc1nnc(SCC(=O)NCCOc2ccc(Cl)cc2)n1-c1ccccc1,36.3,2.1% (inactive)
COC(=O)[C@@H](NC(=O)Nc1cc(Cl)ccc1C)C(C)C,45.5,-4.8% (inactive)
Cc1ccn(C(CC(=O)c2ccc(Br)cc2)C(=O)O)n1 (stereo unspecified),10.2,68.3% (inactive)
CCN(CC)CCN1C(=O)C(=O)/C(=C(/O)c2cnn(-c3ccccc3)c2C)C1c1cccs1 (stereo unspecified),54.5,-25.7% (inactive)
CCOC(=O)c1c(NC(=O)CSc2nnc(CNc3ccc(C)cc3C)o2)sc(C)c1C,20,0.1% (inactive)
COCCOC(=O)C1=C(C)NC(=O)NC1c1ccc(Cl)cc1 (stereo unspecified),28.5,33.5% (inactive)
Cc1cccc(NC(=O)CSc2nc3c(c(=O)[nH]2)CCCC3)c1C,17.3,10.8% (inactive)
O=C(c1ccccc1)c1cc(-c2ccccn2)c(N2CCOCC2)s1,30.5,22% (inactive)
CCOC(=O)C1CCN(Cc2coc3ccc(Cl)cc3c2=O)CC1,22.3,-15.2% (inactive)
O=C(c1ccc2c(c1)OCO2)N1CCOCC1,22,-3.2% (inactive)
O=C(C(NS(=O)(=O)c1cccc2nsnc12)c1ccccc1)N1CCN(c2ccccn2)CC1 (stereo unspecified),32.5,12.4% (inactive)
Cc1cccc(-c2nc3c(c(SCC(=O)N4CCOCC4)n2)CCCC3)c1,18.5,-1.6% (inactive)
CCC(=O)Nc1nc2ccccc2n1Cc1ccccc1C,32.9,4.8% (inactive)
Cc1ccc(-n2ccc(=O)c(C(=O)O)n2)cc1,23.5,0.4% (inactive)
Cc1ccc(C(=O)N/C(=C/C=C/c2ccccc2)C(=O)NCc2ccco2)cc1,45.3,-47.5% (inactive)

SMILES,fraction fluorescence in grains,inhibition
COC(=O)c1cccc(NC(=O)CSc2nc(C)cc(=O)[nH]2)c1,13.9,27.8% (inactive)
CCN(CC)CCNc1ccc(Cl)cc1[N+](=O)[O-],50.4,-31% (inactive)
COc1ccccc1NC(=O)CSc1nnc(C)n1CC1CCCO1 (stereo unspecified),15.8,17.7% (inactive)
COc1ccccc1NC(=O)c1ccc2nc(N3C(=O)CCC3=O)sc2c1,16.5,20.1% (inactive)
Oc1c(C(c2cccs2)N2CCN(c3ccc(F)cc3)CC2)sc2ncnn12 (stereo unspecified),72.5,-45.9% (inactive)
O=C(O)c1ccc(F)c(S(=O)(=O)Nc2ccccc2)c1,49.7,-13.1% (inactive)
CCOC(=O)c1cnc(SC)nc1Sc1ccc(Cl)cc1Cl,27.6,-31% (inactive)
Cc1cc(C)cc(OCc2nnc(SCC(=O)Nc3ccccc3)o2)c1,15,15.8% (inactive)
CCOc1ccc(N(CC(=O)NC2CCCCCC2)S(=O)(=O)c2c(C)[nH]c(=O)[nH]c2=O)cc1,41.2,-15.2% (inactive)
COc1ccc(C(=O)NCCc2ccc(S(N)(=O)=O)cc2)cc1OC,43.5,-18.4% (inactive)
Cn1cnc2c1c(=O)n(Cc1c(Cl)cccc1Cl)c(=O)n2C,24.1,-22.3% (inactive)
C=CCNC(=S)NNc1ncnc2sc3c(c12)CC(C)(C)OC3,40.7,-39.2% (inactive)
O=C(Nc1cccc(NC(=O)c2ccco2)c1)c1cnccn1,17.1,4% (inactive)
CC(NC(=O)CSc1nc2c(cc1C#N)CN(C)CC2)c1ccccc1 (stereo unspecified),10.8,73.3% (active)
C#CCSc1nnc(-c2sc3ccccc3c2Cl)o1,52.1,-34.1% (inactive)
Cc1cc(OCCN2CCCC2)ccc1C(C)C,38.3,-2.5% (inactive)
ONC(=Nc1ccc(Cl)cc1)c1ccccc1Cl,37.5,2.4% (inactive)
COc1ccccc1NS(=O)(=O)N(C)C,33.9,-71.4% (inactive)
O=C1/C(=C\Nc2ccccc2)CCN1c1ncccn1,25.9,18.4% (inactive)
CCOc1ccc(NC(=O)Nc2cc(C)on2)cc1,23.9,-47.8% (inactive)
Cc1c(NC(=O)c2cc(-c3ccc(Cl)s3)nc3ccccc23)c(=O)n(-c2ccccc2)n1C,26.1,21.8% (inactive)
COc1ccc(C(C#N)Nc2ccccc2C)cc1 (stereo unspecified),18,57.1% (inactive)
CCC(C)(C)n1nnnc1CN1CCN(c2nc3ccc(C)cc3cc2C#N)CC1,29,23.1% (inactive)
COc1ccc(CNC(=O)CCn2cccc2)cc1,29.6,-25.4% (inactive)
